For nine compounds, relative enzymatic activity results are on record in the supplement of paper PMC9446081.

± gives the standard deviation of the averaged measurements.

Holding throughout (experiment): relative enzymatic activity vs untreated control (fraction); higher = less inhibition
Common to all, as to conditions: 100 µM; incubation time: 2 h at 37 C

One test relates to DNA gyrase. As for the experimental part:
(§1)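 In vitro enzymatic inhibition assays (ProFoldin kits) for 12 purified essential E. coli enzymes or complexes, each treated with 218 active antibacterial compounds at 100 µM for 2 h at 37°C. Read-outs were fluorescence or absorbance (phosphate detection, dye binding), converted to activity via standard curves and expressed relative to untreated DMSO controls.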

For another test, the target named is DNA helicase (UniProt P0ACB1). As for the experimental part:
as §1

Another test concerns the target DNA ligase (UniProt B1XA82). As for the experimental part: as §1
In another test the target is DNA polymerase (UniProt P10443). How it is done: as §1
A further test concerns the target DNA primase (UniProt P0ABS7). How it is done:
as §1

The target of the next test is GlmU (UniProt A7ZTU1). As for the experimental part:
as §1

A further test addresses Guanlyate kinase (UniProt Q0TBG1). How it is done:
as §1

The target in a further test is MurA (UniProt Q3YX52). As for the experimental part: as §1
A further test concerns the target T1, MurD (UniProt P14900).
T1 sequence (whole entry): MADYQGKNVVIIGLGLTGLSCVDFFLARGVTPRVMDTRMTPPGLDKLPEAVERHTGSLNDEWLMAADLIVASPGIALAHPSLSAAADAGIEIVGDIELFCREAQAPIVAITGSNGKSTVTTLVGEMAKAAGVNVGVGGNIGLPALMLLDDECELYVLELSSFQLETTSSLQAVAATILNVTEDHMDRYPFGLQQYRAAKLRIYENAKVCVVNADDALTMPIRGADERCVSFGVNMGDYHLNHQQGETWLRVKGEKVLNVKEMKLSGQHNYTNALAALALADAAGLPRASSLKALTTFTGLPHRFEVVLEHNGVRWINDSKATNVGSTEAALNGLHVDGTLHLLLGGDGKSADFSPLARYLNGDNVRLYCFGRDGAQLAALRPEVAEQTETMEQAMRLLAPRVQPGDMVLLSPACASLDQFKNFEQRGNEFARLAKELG
As for the experimental part:
as §1

For another test, the target named is T2, MurF (UniProt P11880).
T2 sequence (whole entry): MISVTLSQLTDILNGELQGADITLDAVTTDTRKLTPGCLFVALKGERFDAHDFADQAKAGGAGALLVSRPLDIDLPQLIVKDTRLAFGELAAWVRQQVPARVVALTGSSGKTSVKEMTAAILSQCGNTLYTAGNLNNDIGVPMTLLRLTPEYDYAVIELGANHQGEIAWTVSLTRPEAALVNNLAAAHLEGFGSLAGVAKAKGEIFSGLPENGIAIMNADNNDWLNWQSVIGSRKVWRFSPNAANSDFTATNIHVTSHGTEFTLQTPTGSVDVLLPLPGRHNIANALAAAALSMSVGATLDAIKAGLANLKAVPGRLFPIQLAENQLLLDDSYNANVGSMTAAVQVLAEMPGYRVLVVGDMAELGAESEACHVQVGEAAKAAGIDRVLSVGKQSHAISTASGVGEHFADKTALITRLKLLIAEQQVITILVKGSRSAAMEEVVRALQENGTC
As for the experimental part:
as §1

For the next test, the system named is RNA polymerase. As for the experimental part: as §1

MurA, sequence (Q3YX52 whole entry): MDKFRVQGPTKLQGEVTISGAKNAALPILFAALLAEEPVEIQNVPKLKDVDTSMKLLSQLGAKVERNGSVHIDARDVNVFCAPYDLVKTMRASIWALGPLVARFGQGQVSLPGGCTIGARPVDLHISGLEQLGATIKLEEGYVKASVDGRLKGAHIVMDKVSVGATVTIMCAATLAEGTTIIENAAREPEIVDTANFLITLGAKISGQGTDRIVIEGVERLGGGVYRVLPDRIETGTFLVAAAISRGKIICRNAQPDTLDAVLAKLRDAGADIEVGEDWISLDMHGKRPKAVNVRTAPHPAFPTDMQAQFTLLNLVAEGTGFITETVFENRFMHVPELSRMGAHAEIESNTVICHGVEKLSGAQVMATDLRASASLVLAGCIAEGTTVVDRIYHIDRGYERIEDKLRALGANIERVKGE
DNA helicase, sequence (P0ACB1 whole entry): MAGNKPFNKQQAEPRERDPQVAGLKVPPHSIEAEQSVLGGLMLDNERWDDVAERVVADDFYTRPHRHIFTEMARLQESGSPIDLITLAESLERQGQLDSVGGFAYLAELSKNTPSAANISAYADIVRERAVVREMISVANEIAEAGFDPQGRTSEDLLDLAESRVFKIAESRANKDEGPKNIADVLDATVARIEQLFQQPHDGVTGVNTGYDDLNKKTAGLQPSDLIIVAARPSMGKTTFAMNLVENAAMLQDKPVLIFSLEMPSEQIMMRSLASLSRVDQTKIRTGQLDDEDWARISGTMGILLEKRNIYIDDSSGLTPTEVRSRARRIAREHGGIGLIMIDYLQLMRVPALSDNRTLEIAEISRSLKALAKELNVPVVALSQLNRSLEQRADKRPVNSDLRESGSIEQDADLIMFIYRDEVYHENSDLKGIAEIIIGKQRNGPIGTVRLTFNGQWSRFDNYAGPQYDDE
GlmU, sequence (A7ZTU1 whole entry, looked up): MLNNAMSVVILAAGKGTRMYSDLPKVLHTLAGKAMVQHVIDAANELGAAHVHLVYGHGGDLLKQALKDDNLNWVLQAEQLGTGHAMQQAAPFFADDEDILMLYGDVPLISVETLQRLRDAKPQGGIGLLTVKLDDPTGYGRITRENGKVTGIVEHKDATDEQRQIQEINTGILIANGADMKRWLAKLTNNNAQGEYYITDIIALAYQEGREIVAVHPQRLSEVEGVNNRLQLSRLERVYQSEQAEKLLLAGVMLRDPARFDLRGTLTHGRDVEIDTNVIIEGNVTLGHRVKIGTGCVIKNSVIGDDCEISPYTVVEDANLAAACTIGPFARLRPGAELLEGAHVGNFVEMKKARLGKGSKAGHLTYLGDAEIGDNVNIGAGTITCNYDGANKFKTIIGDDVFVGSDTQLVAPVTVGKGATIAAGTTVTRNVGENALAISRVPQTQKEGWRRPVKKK
DNA ligase, sequence (B1XA82 whole entry): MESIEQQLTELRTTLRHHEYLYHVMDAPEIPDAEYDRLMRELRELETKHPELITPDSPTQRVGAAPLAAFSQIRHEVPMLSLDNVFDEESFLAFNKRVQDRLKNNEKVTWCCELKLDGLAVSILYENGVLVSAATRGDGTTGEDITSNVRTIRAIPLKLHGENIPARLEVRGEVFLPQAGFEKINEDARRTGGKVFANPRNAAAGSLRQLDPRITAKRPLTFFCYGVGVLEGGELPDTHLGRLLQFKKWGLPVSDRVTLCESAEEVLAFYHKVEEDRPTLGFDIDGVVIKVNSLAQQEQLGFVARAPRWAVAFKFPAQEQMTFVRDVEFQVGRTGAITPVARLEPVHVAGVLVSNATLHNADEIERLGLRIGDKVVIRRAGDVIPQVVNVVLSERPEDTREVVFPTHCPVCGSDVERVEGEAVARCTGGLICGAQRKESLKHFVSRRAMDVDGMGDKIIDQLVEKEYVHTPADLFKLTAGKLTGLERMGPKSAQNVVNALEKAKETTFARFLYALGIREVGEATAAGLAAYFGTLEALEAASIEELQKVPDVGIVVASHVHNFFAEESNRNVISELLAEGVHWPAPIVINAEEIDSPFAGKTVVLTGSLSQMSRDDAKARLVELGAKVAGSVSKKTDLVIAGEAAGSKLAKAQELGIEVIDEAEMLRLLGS
DNA polymerase, sequence (P10443 whole entry): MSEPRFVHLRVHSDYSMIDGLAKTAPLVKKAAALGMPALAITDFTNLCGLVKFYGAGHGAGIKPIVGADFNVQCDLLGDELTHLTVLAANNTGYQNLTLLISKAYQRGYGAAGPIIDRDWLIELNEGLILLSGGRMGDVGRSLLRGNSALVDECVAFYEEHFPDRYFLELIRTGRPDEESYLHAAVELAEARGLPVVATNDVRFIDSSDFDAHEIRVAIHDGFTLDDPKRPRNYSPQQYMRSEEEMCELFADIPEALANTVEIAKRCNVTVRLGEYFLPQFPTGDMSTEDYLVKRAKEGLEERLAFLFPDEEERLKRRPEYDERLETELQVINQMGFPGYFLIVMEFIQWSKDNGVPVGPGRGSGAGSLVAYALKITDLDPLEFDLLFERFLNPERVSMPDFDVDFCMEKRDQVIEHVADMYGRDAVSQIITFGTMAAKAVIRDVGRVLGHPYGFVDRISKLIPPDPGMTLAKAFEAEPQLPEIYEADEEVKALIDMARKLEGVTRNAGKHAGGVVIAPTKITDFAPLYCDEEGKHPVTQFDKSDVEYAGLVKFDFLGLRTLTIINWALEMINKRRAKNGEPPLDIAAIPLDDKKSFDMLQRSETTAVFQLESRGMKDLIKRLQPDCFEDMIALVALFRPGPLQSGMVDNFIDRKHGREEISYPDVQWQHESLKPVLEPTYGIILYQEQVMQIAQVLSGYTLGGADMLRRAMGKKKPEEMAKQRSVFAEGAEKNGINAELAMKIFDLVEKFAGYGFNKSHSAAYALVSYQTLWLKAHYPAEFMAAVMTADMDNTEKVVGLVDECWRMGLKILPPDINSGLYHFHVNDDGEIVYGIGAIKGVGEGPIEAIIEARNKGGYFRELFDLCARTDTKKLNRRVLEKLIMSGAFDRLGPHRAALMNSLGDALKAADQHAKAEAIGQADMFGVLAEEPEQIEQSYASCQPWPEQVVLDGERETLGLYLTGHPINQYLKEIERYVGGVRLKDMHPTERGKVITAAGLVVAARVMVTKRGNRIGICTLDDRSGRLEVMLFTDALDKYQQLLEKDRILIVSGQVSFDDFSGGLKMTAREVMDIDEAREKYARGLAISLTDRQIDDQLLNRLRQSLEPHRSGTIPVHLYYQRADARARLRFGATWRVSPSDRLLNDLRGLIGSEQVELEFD
DNA primase, sequence (P0ABS7 whole entry): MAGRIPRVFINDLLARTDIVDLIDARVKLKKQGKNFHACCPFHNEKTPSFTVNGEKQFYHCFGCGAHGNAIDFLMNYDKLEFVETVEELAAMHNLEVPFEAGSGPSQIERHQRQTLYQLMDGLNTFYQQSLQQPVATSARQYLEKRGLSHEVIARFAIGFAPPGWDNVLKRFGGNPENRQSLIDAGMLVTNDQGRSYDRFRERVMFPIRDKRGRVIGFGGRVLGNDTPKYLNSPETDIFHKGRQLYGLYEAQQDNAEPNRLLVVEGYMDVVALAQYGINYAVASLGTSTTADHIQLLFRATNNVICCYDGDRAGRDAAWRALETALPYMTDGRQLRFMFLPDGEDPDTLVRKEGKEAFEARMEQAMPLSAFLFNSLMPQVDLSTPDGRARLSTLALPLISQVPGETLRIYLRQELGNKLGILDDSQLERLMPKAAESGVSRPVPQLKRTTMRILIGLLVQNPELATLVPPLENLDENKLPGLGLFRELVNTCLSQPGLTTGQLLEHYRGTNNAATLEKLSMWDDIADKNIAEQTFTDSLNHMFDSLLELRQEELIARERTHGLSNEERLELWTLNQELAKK
Guanlyate kinase, sequence (Q0TBG1 whole entry): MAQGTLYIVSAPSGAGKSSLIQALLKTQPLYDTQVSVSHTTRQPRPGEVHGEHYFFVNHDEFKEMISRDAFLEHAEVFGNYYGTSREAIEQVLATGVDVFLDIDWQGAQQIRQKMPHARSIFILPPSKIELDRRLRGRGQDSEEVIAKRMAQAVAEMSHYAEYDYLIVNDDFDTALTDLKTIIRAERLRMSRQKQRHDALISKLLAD

With `Cc1oc(=O)oc1CN1CCN(c2cc3c(cc2F)c(=O)c(C(=O)O)c2n3C(C)S2)CC1` (centres undefined), the relative enzymatic activity with DNA gyrase was determined as 0.0525 ± 0.074; with DNA helicase it was 0.431 ± 0.01; with DNA ligase, 1.19 ± 0.31; with DNA polymerase, 1.23 ± 0.25; with DNA primase it was 0.852 ± 0.0094; with GlmU, 0.942 ± 0.024. Besides, the relative enzymatic activity with Guanlyate kinase worked out at 1.12 ± 0.12; in the test with MurA it was 0.452 ± 0.31; with MurD it was 0.586 ± 0.4; in the test with MurF, 0.963 ± 0.18; with RNA polymerase it was 0.842 ± 0.022.

As to `CCCCCCCCCCCCCCCC[N+](C)(C)C`, the relative enzymatic activity in the test with DNA gyrase was determined as 0.633 ± 0.67; in the test with DNA helicase, 0.0316 ± 0.02; with DNA ligase it was 0.457 ± 0.13; with DNA polymerase, 0.0628 ± 0.012; with DNA primase it was 0.384 ± 0.054; in the test with GlmU it was 0.198 ± 0.0053. The relative enzymatic activity with Guanlyate kinase turned out to be 0.644 ± 0.077; with MurA, 0.0456 ± 0.013; in the test with MurD, 0.173 ± 0.085; with MurF, 0.106 ± 0.034; in the test with RNA polymerase it was 0.223 ± 0.0051.

Regarding `O=C([O-])CCC(=O)OCC(NC(=O)C(Cl)Cl)C(O)c1ccc([N+](=O)[O-])cc1.[Na+]` (centres undefined), the relative enzymatic activity with DNA gyrase amounted to 1.05 ± 0.13; with DNA helicase, 0.463 ± 0.053; in the test with DNA ligase, 0.965 ± 0.047; with DNA polymerase, 1.27 ± 0.34; with DNA primase, 0.718 ± 0.2; with GlmU, 1.02 ± 0.042. The relative enzymatic activity in the test with Guanlyate kinase turned out to be 1.025 ± 0.0099; with MurA, 0.872 ± 0.038; with MurD it was 0.578 ± 0.37; with MurF, 0.957 ± 0.19; in the test on RNA polymerase, 0.838 ± 0.064.

For the compound `CC[C@H](C)C[C@H](C)CCCCCCCCC(=O)N[C@H]1C[C@@H](O)[C@@H](NCCN)NC(=O)[C@@H]2[C@@H](O)CCN2C(=O)[C@H]([C@H](O)CCN)NC(=O)[C@H]([C@H](O)[C@@H](O)c2ccc(O)cc2)NC(=O)[C@@H]2C[C@@H](O)CN2C(=O)[C@H]([C@@H](C)O)NC1=O`, the relative enzymatic activity is 0.131 ± 0.067 in the test with DNA gyrase; 0.0208 ± 0.022 with DNA helicase; 0.699 ± 0.13 with DNA ligase; 0.2437 ± 0.00079 in the test with DNA polymerase; 0.766 ± 0.017 with DNA primase; 1.03 ± 0.013 with GlmU. The relative enzymatic activity was determined as 1.09 ± 0.022 with Guanlyate kinase; 0.522 ± 0.47 with MurA; 0.706 ± 0.5 in the test with MurD; 1.39 ± 0.62 with MurF; 0.408 ± 0.013 in the test with RNA polymerase.

For the compound `Oc1ccc(Cl)c2cccnc12`, the relative enzymatic activity with DNA gyrase was determined as 0.354 ± 0.41; with DNA helicase, 0.534 ± 0.19; with DNA ligase, 1.03 ± 0.24; with DNA polymerase, 1.12 ± 0.21; with DNA primase it was 0.7986 ± 0.0017; with GlmU, 0.9167 ± 0.0045. Further, the relative enzymatic activity worked out at 0.821 ± 0.036 in the test with Guanlyate kinase; 0.442 ± 0.04 with MurA; 0.656 ± 0.46 with MurD; 1.02 ± 0.23 in the test with MurF; 0.854 ± 0.1 in the test on RNA polymerase.

With `NCC1OC(OC2C(N)CC(N)C(OC3OC(CO)C(O)C(N)C3O)C2O)C(N)CC1O` (centres undefined), the relative enzymatic activity with DNA gyrase came to 1.2 ± 0.12; with DNA helicase it was 0.45 ± 0.37; in the test with DNA ligase it was 1.02 ± 0.084; in the test with DNA polymerase, 1.33 ± 0.47; with DNA primase, 0.71 ± 0.18; in the test with GlmU it was 0.979 ± 0.048. Besides, the relative enzymatic activity with Guanlyate kinase turned out to be 1 ± 0.013; with MurA, 0.82 ± 0.12; with MurD, 0.611 ± 0.4; with MurF it was 0.932 ± 0.15; in the test on RNA polymerase it was 0.809 ± 0.04.

For `CCC(C)CCCCC(=O)NC(CCN)C(=O)NC(C(=O)NC(CCN)C(=O)NC1CCNC(=O)C(C(C)O)NC(=O)C(CCN)NC(=O)C(CCN)NC(=O)C(CC(C)C)NC(=O)C(Cc2ccccc2)NC(=O)C(CCN)NC1=O)C(C)O.O=S(=O)(O)O` (centres undefined), the relative enzymatic activity with DNA gyrase was determined as 1.09 ± 0.019; with DNA helicase, 0.653 ± 0.23; with DNA ligase it was 0.982 ± 0.031; in the test with DNA polymerase it was 1.36 ± 0.48; with DNA primase, 0.688 ± 0.15; with GlmU, 1.037 ± 0.0054. Moreover, the relative enzymatic activity in the test with Guanlyate kinase was found to be 0.9729 ± 0.0096; with MurA it was 0.649 ± 0.024; in the test with MurD, 0.639 ± 0.43; in the test with MurF it was 0.894 ± 0.25; with RNA polymerase it was 0.892 ± 0.046.

For the compound `O=[N+]([O-])c1ccc(O)c2ncccc12`, the relative enzymatic activity came to 0.501 ± 0.24 in the test with DNA gyrase; 0.584 ± 0.12 with DNA helicase; 0.808 ± 0.033 in the test with DNA ligase; 0.979 ± 0.076 with DNA polymerase; 0.759 ± 0.023 with DNA primase; 1.03 ± 0.047 in the test with GlmU. Also, the relative enzymatic activity is 0.765 ± 0.026 in the test with Guanlyate kinase; 0.291 ± 0.12 with MurA; 0.588 ± 0.39 in the test with MurD; 0.989 ± 0.21 with MurF; 0.7483 ± 0.0011 in the test with RNA polymerase.

Take `CC(C)(C)CC(C)(C)c1ccc(OCCOCC[N+](C)(C)Cc2ccccc2)cc1.[Cl-]`: the relative enzymatic activity in the test on DNA gyrase amounted to 0.0482 ± 0.068; with DNA helicase, 0.0168 ± 0.00082; with DNA ligase it was 0.917 ± 0.17; with DNA polymerase it was 0.4 ± 0.06; with DNA primase, 0.709 ± 0.21; with GlmU it was 0.121 ± 0.031. Moreover, the relative enzymatic activity with Guanlyate kinase was 0.439 ± 0.06; in the test with MurA, 0.0623 ± 0.0083; in the test with MurD, 0.114 ± 0.033; with MurF it was 0.193 ± 0.035; in the test with RNA polymerase, 0.838 ± 0.16.
